Assay results reported in the supplement of paper PMC6555819.

Tests used:
Assay in all cases: PBM binding z-score (relative to random genomic background probes); higher = stronger binding; sequences stand for … in GC…GCGATTGACAGCGTAGAATGAAGG
[1] = tested on: PPARg:RXRa DBDmut IVT, anti-RXR (DBD mutation: RXRa K156A/R161A, NR concentration 270 nM, RXRa partner concentration 90 nM)
In short: (§1)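 Ligand-free nuclear receptor dimers were applied to custom Agilent 4×180K protein-binding microarrays whose double-stranded probes carried direct-repeat seeds, single-nucleotide variants, half-site ablations and random human genomic background sequences in 34-nt variable regions. Incubation lasted 1 h. Binding z-scores were computed against the random background probes from regression-normalized fluorescence.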

[2] = tested on: PPARg:RXRa IVT, anti-PPARg (NR concentration 270 nM, RXRa partner concentration 90 nM)
In short: as §1

[3] = tested on: PPARg DBDmut:RXRa IVT, anti-PPARg (DBD mutation: PPARg1 K132A/R137A, NR concentration 270 nM, RXRa partner concentration 90 nM)
In short: as §1

[4] = tested on: PPARg DBDmut IVT, anti-PPARg (DBD mutation: PPARg1 K132A/R137A, NR concentration 270 nM)
In short: as §1

[5] = tested on: PPARg homodimer (NR concentration 180 nM)
In short: as §1

[6] = tested on: PXR:RXRa (NR concentration 270 nM, RXRa partner concentration 90 nM)
In short: as §1

[7] = tested on: PXR homodimer (NR concentration 270 nM)
In short: as §1

[8] = tested on: RARa:RXR (NR concentration 270 nM, RXRa partner concentration 90 nM)
In short: as §1

[9] = tested on: RARa homodimer (NR concentration 270 nM)
In short: as §1

[10] = tested on: RARb:RXRa (NR concentration 270 nM, RXRa partner concentration 90 nM)
In short: as §1

Sequence | PBM binding z-score [1] | PBM binding z-score [2] | PBM binding z-score [3] | PBM binding z-score [4] | PBM binding z-score [5] | PBM binding z-score [6] | PBM binding z-score [7] | PBM binding z-score [8] | PBM binding z-score [9] | PBM binding z-score [10]
CAAACTAGGTCACTGGAAGGTCAAAGTCCGCATG | 8.42 | 8.89 | 7.66 | 2.9 | 9.82 | 5.36 | 2.12 | 7.1 | 3.34 | 4.9
CCTGCTAGGTCATGGTAAGCTAATCTACAGTATG | 4.44 | 3.92 | 0.752 | 0.561 | 1.24 | 1.15 | -0.26 | 2.32 | -0.305 | 3.87
TGTCAAAGTTCAAAGGGAACGTAAGTATCCACAC | -0.458 | 3.95 | 2.37 | 1.56 | 4.11 | 4.92 | 4.8 | 4.2 | 1.6 | 4.93
CCTATTAGTTGACCATAAGGGCAACCGAAGCTCG | 0.774 | 0.558 | 0.33 | 0.387 | 1.7 | 1 | 0.754 | 1.37 | 1.39 | 1.7
AGAACGAGGGCAATGCGTTGATAGCACGGGTGGC | 2.94 | 2.57 | 1.12 | 0.0782 | -0.251 | 0.219 | 0.111 | 0.271 | -0.114 | 2.21
CAAACTAGGGCAAGGTCAAAGTCGGTTTGTGCCA | 7.65 | 7.58 | 2.3 | 3.24 | 3.66 | 4.71 | 1.95 | 4.96 | 2.12 | 4.14
CCTACTGGGCTATTCAGAGGTCATTGATCATATG | 2.84 | 2.73 | 0.261 | 0.0805 | 2.7 | 4.9 | 2.27 | 4.54 | 0.714 | 2.79
CACACAGGGTCAGCTAGGCCAGAGTAGGGACGGC | 0.553 | 2.09 | 0.463 | 0.562 | 2.14 | 2.06 | 0.13 | 3.32 | 0.53 | 4.09
ATCTCTAGGTAAAAGTTCACTGAATCCCGAGGAT | 2.27 | 4.44 | 1.42 | 1.19 | 1.29 | 3.44 | 2.38 | 2.99 | 1.08 | 2.97
CCTTACGGGTCACGAGGTTATTGCACGACGAGCG | 4.41 | 5.61 | 1.02 | 0.757 | 3.66 | 4.88 | 0.56 | 6.61 | 1.28 | 4.57
TGAACGAGGTTATAAGATCAGGGAACGTTGCAAA | 0.0481 | 1.09 | 0.721 | 0.611 | 0.735 | 0.661 | -0.0458 | 1.31 | -0.0844 | 1.18
CCGACTGGGGCATAAGGTTACCTTAAGCCAGCCC | 2.68 | 3.27 | -0.344 | -1.61 | 0.545 | 0.197 | -0.44 | 1.22 | -0.764 | 1.49
GTACCAAGGTGAATAGGTCGTTGCTGAGTAGGCG | 1.82 | 2.55 | -0.221 | 0.00615 | 0.964 | 0.496 | -0.427 | 1.55 | -0.268 | 1.96
CCCAGTTGGTCAGGAGGTCACACACCGGATATGA | 0.556 | 3.46 | -0.0435 | -0.356 | 2.74 | 3.97 | 1.3 | 4.22 | 1.81 | 3.79
TCGTGTAGGTTAGGGGCATTCAGAATGGCGTCGA | 1.79 | 1.06 | 0.425 | 0.917 | 1.52 | 0.802 | 0.406 | 1.03 | 0.812 | 1.47
CTCGAAAGGTCGTGCTCAGGTGGGTATACCAAAC | 0.456 | 1.65 | 0.375 | 0.179 | 1.84 | 3.14 | 0.555 | 3.84 | 0.327 | 3.9
CGTCAAAGTTCAACTAAGGTAACCTAAAGCACGC | 0.618 | 2.35 | 0.979 | 1.12 | 5.46 | 6.07 | 4.78 | 5.01 | 2.75 | 5.31
CGTCCAAGGGCAGAGAGGTCAGTGAATGCCGAGT | 0.812 | 1.16 | -1.66 | -1.28 | 1.16 | 3.43 | 6.33 | 2.56 | -0.0232 | 3.92
CCTGCTAGGTCAATGGTCAGCAAAAGCAGCTCGC | 4.13 | 3.94 | -0.42 | -0.782 | 0.701 | 0.88 | -0.358 | 1.49 | -0.178 | 3.86

Sequence | PBM binding z-score [1] | PBM binding z-score [2] | PBM binding z-score [3] | PBM binding z-score [4] | PBM binding z-score [5] | PBM binding z-score [6] | PBM binding z-score [7] | PBM binding z-score [8] | PBM binding z-score [9] | PBM binding z-score [10]
TCATATAGGTAATACATGTGAAAGTCGGCATCTA | 3.84 | 2.56 | 1.65 | 1.42 | 0.451 | 0.682 | 0.0389 | 1.03 | 0.882 | 0.439
GCTATTAGTTGAAGGGGCAACCGAATGATTCTCG | 0.421 | -0.0967 | -0.209 | 0.191 | 1.03 | -0.209 | -0.028 | 0.0521 | 0.778 | 0.759
TAATATAGGTAAACAGGTGAAAGTCCGTAAGTTA | 6.47 | 6.56 | 2.22 | 1.8 | 2.01 | 0.69 | 0.586 | 1.12 | 1.5 | 0.768
TCATATAGCTAAATGCTAGGTGAAAGTCCGATCT | 1.45 | 0.452 | 0.679 | 0.932 | 0.101 | 0.31 | -0.278 | 0.514 | -0.0788 | 0.00512
TTAGCAAGGTGAAGGTCGTTGATCCCTCTGTAGA | 0.732 | 2.79 | -0.57 | -0.963 | 0.358 | 1.19 | -0.023 | 1.51 | -0.525 | 2.03
CGAAATAGGTCATCCAGGACAGTGAATACATTGA | 7.78 | 7.89 | 2.68 | 2.13 | 2.1 | 3.15 | 1.18 | 3.92 | 1.27 | 4.59
AGTCAAAGTTCAGGACGAGGTAACGTGAAGCACG | -0.189 | 2.06 | 0.679 | 0.0315 | 1.48 | 2.72 | 0.947 | 2.65 | 1.04 | 4.51
ATTAGCAGGCCAAGTTTGGGTCACTCAAACAAAG | 0.708 | 1.31 | -0.0201 | -0.208 | 0.531 | 0.924 | 0.144 | 1.97 | -0.273 | 1.83
TGTCAAAGTTCAAAGCTAACGTAAGTATCCACAC | 0.771 | 3.82 | 1.34 | 1.18 | 2.01 | 4.29 | 3.01 | 3.5 | 1.14 | 5.04
AGAACGTGGGCACGCTGAGTTGATAGCAGAGTAG | -0.231 | -0.143 | 0.109 | -0.419 | -0.518 | -0.542 | -0.719 | -0.528 | -0.906 | -0.0707
CCAGACAGGTGAGAAGATAACTCAGCCTCGATTA | 0.896 | 0.216 | -0.0942 | -0.455 | 0.364 | 0.081 | 0.476 | 0.117 | 0.792 | 0.241
CGTCAATGTTCAAGGTAACGTAACAGAAAGCAGC | -0.165 | 0.397 | 0.371 | 0.433 | 0.235 | 0.00739 | -0.0049 | -0.00308 | 0.0887 | 0.375
GGGACGAGGGCATTCGAGTTGATAGCATGGCGAT | 1.51 | 1.47 | -0.173 | 0.189 | 0.254 | 3.68 | 1.37 | 1.08 | 0.349 | 2
CAAACTAGGTCATTGACAGGACAGTGAATAGTAA | 8.37 | 8.3 | 2.39 | 1.76 | 2.3 | 1.73 | 0.252 | 2.35 | 0.262 | 3.75
CGTCCAAGGACAAAGGTCAGTGAAGAGATGACGG | 0.675 | 2.78 | -0.53 | -0.214 | 2.27 | 3.18 | 0.71 | 3.79 | 1.02 | 4.56
ATCACTAGGTAAGACTCAGTTCAGTGAAGAACGC | 3.04 | 2.02 | 0.271 | 1.07 | 0.437 | 0.891 | 0.972 | 0.026 | 1.03 | 0.143
TCATATAGGTAAATGTTAGGTGAAAGTCCGATCT | 4.12 | 2.63 | 1.47 | 1.82 | 1.66 | 0.918 | 0.8 | 1.63 | 1.9 | 0.728
CCTCGGAGGACAGAAGGTCAGACCTGTCCGCTTT | 0.156 | 0.0592 | -1.1 | -2.09 | 1.39 | 1.69 | -0.272 | 2.2 | -0.193 | 3.22
GCTCGGAGGACCAGGTCAGAGCTTTGTCCGTAGA | -0.0233 | -0.0399 | -1.45 | -1.52 | -0.553 | 0.343 | -0.875 | 0.505 | -0.985 | 1.35
